Most compounds without a hit are left out; they make up all but 18% or so of the library.
TDP1 inh: inhibitors of human tyrosyl-DNA phosphodiesterase TDP1 | Q9NUW8 | recombinant TDP1, AlphaScreen DNA substrate cleavage | Potency, µM (highest dose often 130 µM), for inactives: at the top dose activity change, negative = inhibition, usual class: inhibitors | 0.28% of 350,000 active; also: potency is read from the fitted curve at half-maximal effect; % is scaled to controls: 0 for no effect and ±100 for the full control effect; nearly all actives have a fitted effect of over 40% in size
Target sequence (Q9NUW8 whole entry, looked up): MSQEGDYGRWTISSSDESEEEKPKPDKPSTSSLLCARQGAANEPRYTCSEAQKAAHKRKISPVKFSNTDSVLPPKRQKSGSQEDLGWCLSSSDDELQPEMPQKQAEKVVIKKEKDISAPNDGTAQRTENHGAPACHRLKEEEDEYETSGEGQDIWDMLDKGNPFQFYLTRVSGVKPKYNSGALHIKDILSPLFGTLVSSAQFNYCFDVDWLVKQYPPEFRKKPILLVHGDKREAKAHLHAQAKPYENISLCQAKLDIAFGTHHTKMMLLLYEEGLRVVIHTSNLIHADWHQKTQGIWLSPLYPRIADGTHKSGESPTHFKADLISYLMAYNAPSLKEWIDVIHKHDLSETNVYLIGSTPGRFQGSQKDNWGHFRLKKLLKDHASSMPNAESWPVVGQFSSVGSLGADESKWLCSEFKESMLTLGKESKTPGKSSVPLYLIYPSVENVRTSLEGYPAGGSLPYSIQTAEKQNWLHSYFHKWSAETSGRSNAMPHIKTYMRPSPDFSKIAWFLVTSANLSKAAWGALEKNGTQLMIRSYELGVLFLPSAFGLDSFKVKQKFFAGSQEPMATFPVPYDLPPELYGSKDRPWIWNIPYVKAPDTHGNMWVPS
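Enzyme-compound mixtures sat 15 min at room temperature, followed by a 5 min reaction with 15 nM final substrate and 10 min with AlphaScreen beads. Recombinant human Tdp1 was used at 1 nM final.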
DT40 TDP1 CPT: growth inhibition of DT40 Tdp1-/-;hTDP1 cells with camptothecin (screen for TDP1 inhibitors); 12% of 420,000 active; chicken DT40 Tdp1-/-;hTDP1 cells + 20 nM CPT, ATP luminescence, 48 h; Potency, µM (top dose mostly 46.2 µM), for the others: at the highest dose activity change, negative = growth inhibition, usual class: inhibitors; also: potency is read from the fitted curve at half-maximal effect; % is scaled to controls: 0 for no effect and ±100 for the full control effect; nearly all actives have a fitted effect of over 55% in size
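Chicken DT40 Tdp1-/- cells stably complemented with human TDP1 were seeded at 400 cells/well in medium containing 20 nM camptothecin, exposed to pin-transferred compounds, and grown at 37 °C for at least 48 hr. Viability was read as ATP luminescence.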
TDP1 cell noCPT: qHTS for Inhibitors of human tyrosyl-DNA phosphodiesterase 1 (TDP1): qHTS in cells in absence of CPT; 15% of 420,000 active; DT40 Tdp1-/- hTDP1 cells, no CPT, ATP luminescence, 48 h; Potency, µM (doses to about 46.2 µM), inactives show at the highest dose activity change, negative = growth inhibition, hits mostly inhibitors; also: potency is read from the fitted curve at half-maximal effect; % is scaled to controls: 0 for no effect and ±100 for the full control effect; nearly all actives have a fitted effect of over 55% in size
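Chicken DT40 Tdp1-/- cells stably complemented with human TDP1 were seeded at 400 cells/well with DMSO in place of 20 nM camptothecin. After compound pinning, cells grew at least 48 hr at 37 °C; viability read by CellTiter-Glo luminescence.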
HepG2 tox: kills HepG2 cells in TGF-b inhibitor counter-screen | HepG2 CAGA-GFP viability, ATP luminescence, 18 h | Potency, µM (series often up to 46.1 µM), for the others: at the highest dose activity change, negative = cytotoxicity, most hits filed as cytotoxic | 0.76% of 410,000 active; also: potency is read from the fitted curve at half-maximal effect
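CellTiter-Glo luminescence gave cytotoxicity after 18 hours at 37 degrees C. The cells were HepG2 CAGA-GFP in 1% FBS DMEM, stimulated with 500 pg/mL TGF-beta after compound addition. %Activity was normalised to no-cell wells (complete cell-killing) and DMSO (no toxicity), and curves were fitted and classified.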
TGFb SMAD3 inh: TGF-b pathway inhibition. Potency, µM (series often up to 46.1 µM), for the others: at the highest dose activity, negative = inhibition, most hits filed as inhibitors. HepG2 CAGA-GFP TGF-b/SMAD3 reporter, GFP fluorescence, 18 h; TGF-beta stimulated, 500 pg/mL final. 1.2% of 410,000 active. AID 588855; also: potency is read from the fitted curve at half-maximal effect; % is scaled to controls: 0 for no effect and ±100 for the full control effect; nearly all actives have a fitted effect of over 65% in size
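Using HEPG2 CAGA-GFP reporter cells at 1000 cells/well, we pinned test compounds, stimulated with recombinant TGF-beta (500 pg/mL final) and measured total well GFP after 18 h.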
IL1B secr inh: inflammasome signaling inhibition, IL-1 beta readout; THP-1 LPS/ATP IL-1B secretion, AlphaLISA, 16 h; active compounds read low; activity change, % at 57.5 µM; 4.7% of 360,000 active; AID 743279; in the data active = activity change below about -50%; inconclusive = mostly about -30% to -49%; also: % is scaled to controls: 0 for no effect and ±100 for the full control effect
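THP-1 cells pretreated 1 hr with compounds (up to 57.5 uM final), then stimulated with LPS (250 ng/mL final) plus ATP (1.25 mM final); secreted IL-1B measured by AlphaLISA after 16 hr, decreased signal indicating inhibition.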
* hit, by the source's call; ? = inconclusive; · = no result shown; ! = not active in a repeat; [ ] = dose if it differs, or a comment. Unless noted, calls follow the shape of the dose curve; as a rule, active = well fitted curve in the direction sought with a large enough effect; inconclusive = small, poorly fitted or top-dose-only effect, or another doubt; inactive = no such curve, though single readings can be large; an effect the other way counts as inactive or inconclusive.

SMILES	TDP1 inh	DT40 TDP1 CPT	TDP1 cell noCPT	HepG2 tox	TGFb SMAD3 inh	IL1B secr inh
COCCN1C[C@@H](CO)O[C@@H](n2cnc3c(NC(C)C)ncnc32)C1	·	7%	2%	7%	4%	15
COc1ccc(-c2csc(N(CCCN(C)C)C(=O)c3ccc(C)cc3)n2)cc1	·	?	16µM*	-57%	?	-79*
Cc1ccc2c(c1)C(O)(CC(=O)c1ccc3c(c1)OCO3)C(=O)N2 (stereo not given)	0%	-8%	-19%	-26%	-16%	14
COc1ccc(-c2noc(-c3ccc4c(c3)OCO4)n2)cc1	3%	-10%	-11%	-3%	0%	2
COc1ccc(Cn2c(C)nc3ccc([N+](=O)[O-])cc3c2=O)cc1	·	?	21µM*	-5%	-12%	3
CS(=O)(=O)c1ccccc1NC(=O)COc1ccccc1C(=O)Nc1ccccc1	·	11µM*	11µM*	·	·	·
Cc1ccc(-c2noc(CN(C(=O)c3ccc4c(c3)OCO4)C(C)C)n2)cc1	6%	?	?	13%	-7%	?
Cc1ccnc(NS(=O)(=O)c2ccc(NC(=O)C3C4C=CC(C4)C3C(=O)O)cc2)n1 (stereo not given)	50µM*	-1%	21%	7%	6%	12
C/C(=N\Nc1nc(C)cc(-c2ccccc2)n1)c1ccc(C)o1	4%	?	4.6µM*	-52%	-12%	-2
CCc1cccc(C)c1N=Cc1c(O)c2ccccc2oc1=O	·	-25%	-3%	19%	?	-1
COc1ccc(CNC(=O)CCNS(=O)(=O)c2ccc(NC(C)=O)cc2)cc1OC	0%	-6%	16%	1%	7%	17
CC(C)c1ccc(NC2CCCN(C(=O)CN3CCCCC3=O)C2)cc1 (stereo not given)	·	-2%	?	-44%	-20%	-1
Cc1ccc(C(=O)NCC(=O)N2CCC(Cc3ccccc3)CC2)cc1	3%	-15%	?	-9%	10%	-69*
C=CCN1C(=O)/C(=C2/Sc3ccc(OC)cc3N2C)SC1=NCc1ccccc1	0%	?	?	1%	0%	1
CCN(CC)C(=O)c1ccc(Nc2nnc(C)c3ccccc23)cc1	2%	?	?	-38%	4%	-18
CN(N)C(=S)NCc1ccccc1	5%	-7%	-8%	-16%	-11%	17
CCOC(=O)c1cc(-c2ccc(C)cc2)n(CCC(=O)Nc2ccc(C(C)C)cc2)c1C	2%	5.2µM*	5.2µM*	-12%	?	·
O=S(=O)(NCc1nc2cccnc2n1Cc1ccccc1)c1ccc2c(c1)CCCC2	4%	?	21µM*	-40%	?	·
CC(C(=O)NC(=O)NC1CCCCC1)N1CCN(C(c2ccccc2)c2ccccc2)CC1 (stereo not given)	1%	23µM*	15µM*	-5%	14%	3
Cc1nc2cnc(Oc3cccc(Cl)c3)nc2n(C[C@H]2CCCO2)c1=O	·	-10%	?	·	·	·
O=Nc1c(O)n(Cc2ccc(Cl)c(Cl)c2)c2ccccc12	8%	?	?	13µM*	0%	-59*

Source: PubChem (National Center for Advancing Translational Sciences (NCATS))
